D3 antag: blocks the human D3 dopamine receptor; AID 652054; D3R cells, DiscoveRx beta-arrestin luminescence, antagonist mode; stronger effect = lower value; P35462; max response, negative = inhibition, %; 360,000 compounds, 2.5% hits; in the data active means max response below about -50%; inconclusive means no clear call, values can overlap the other calls
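Cells plated overnight at 1500 cells/well, then exposed to library compounds with dopamine controls for 90 minutes at 37 degrees C. DiscoveRx reagent added for 30–60 minutes at room temperature; luminescence read, quantitative HTS format.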
D1 agonist: agonists of human D1 dopamine receptor; P21728; HEK293 T-REx D1 cells, calcium flux, agonist mode; activation, % at 2 µM; 360,000 compounds, 1% hits; in the data active means activation above about 30%
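Agonism was scored from calcium flux recorded over 180 s (1 read/s) after pintool compound addition, following a 10-cycle baseline. Cells were inducible force-coupled HEK293 TREx D1, plated overnight at 30 C and loaded with no-wash calcium dye.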
D3 ag: activates the human D3 dopamine receptor; P35462; D3R DiscoveRx beta-arrestin cells, luminescence, 90 min; max activation, %; 410,000 compounds, 0.58% hits; AID 652048; in the data active means max activation above about 30%
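Agonist-mode cell screen: cells plated at 1500/well and incubated overnight at 37 °C, then exposed to library compounds for 90 min at 37 °C. Detection reagent was added for 30–60 min at room temperature, and luminescence was read.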
ERG-DNA inh: ERG Ets/DNA interaction inhibition; P11308; Potency, µM (top dose mostly 76.9 µM), hits mostly inhibitors; fluorescence polarization, His-ERG Ets domain / labelled DNA; 370,000 compounds, 0.028% hits; AID 624246; active means well fitted inhibition curve with a large enough effect in the polarisation, with a control signal flat; inconclusive means small, poorly fitted or top-dose-only effect, or effect the other way, or a change in a side signal; inactive means no such curve, though single readings can be large or run the other way; the % refers to the polarisation;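 further: polarization taken with two DNA probes labelled with fluorescein and Texas red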
Target sequence (P11308 whole entry, looked up, the tested form may be a part): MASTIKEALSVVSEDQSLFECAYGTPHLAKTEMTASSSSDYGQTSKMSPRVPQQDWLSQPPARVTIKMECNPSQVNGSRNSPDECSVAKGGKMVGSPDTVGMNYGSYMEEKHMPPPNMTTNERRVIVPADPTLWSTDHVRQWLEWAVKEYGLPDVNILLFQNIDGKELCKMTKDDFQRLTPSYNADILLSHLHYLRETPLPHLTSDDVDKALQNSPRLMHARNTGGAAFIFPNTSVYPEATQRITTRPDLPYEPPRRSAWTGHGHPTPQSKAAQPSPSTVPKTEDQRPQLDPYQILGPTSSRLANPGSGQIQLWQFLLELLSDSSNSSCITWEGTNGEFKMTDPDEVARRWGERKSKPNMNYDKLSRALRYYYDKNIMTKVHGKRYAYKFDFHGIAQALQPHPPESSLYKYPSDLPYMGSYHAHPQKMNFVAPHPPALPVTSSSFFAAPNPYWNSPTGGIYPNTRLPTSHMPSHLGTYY
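His-tagged ERG Ets domain (1 uM in the protein solution; 300mM KCl, 50mM Tris-HCl, 1mM EDTA, 1mM DTT, pH 7.5) received compound, then a probe mix of 5 nM fluorescein-DNA and 100nM Texas-615-DNA. Fluorescence polarization was read for both dyes.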
D1 PAM: potentiators of human D1 dopamine receptor | P21728 | HEK293 TREx D1 cells, calcium flux, dopamine EC20 potentiation | potentiation, % at 10 µM | 360,000 compounds, 0.036% hits; in the data active means potentiation above about 30%
D1 antag: blocks dopamine activation of the human D1 receptor | P21728 | HEK293 TREx D1 cells, calcium flux, dopamine EC80; stronger effect = lower value | activity change, negative = inhibition, % at 10 µM | 360,000 compounds, 3.2% hits | AID 504652; in the data active means activity change below about -30%
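Using tetracycline-induced force-coupled D1 Hek293 cells and a calcium dye, signals were followed for 180 s after compound, then for 180 s after EC80 dopamine, to detect inhibitors.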
Each line names hits and unclear results; the compound was inactive in the other large screens. Compounds with a hit are over-represented: about 6.1% of the library has one in this group of screens.

C[C@H](CO)N1C[C@H](C)[C@@H](CN(C)CC2CC2)Oc2c(NC(=O)C3CC3)cccc2C1=O	D3 ag 33, ERG-DNA inh inconclusive (no result: D1 agonist, D1 PAM, D1 antag)
CCS(=O)(=O)c1nn2c(N)c(/C=C3/C=CC(=O)C(OC)=C3)c(=O)nc2s1	D1 agonist 31
O=C(C1CCN(S(=O)(=O)Cc2ccccc2)CC1)N1CCN(c2ccccc2)CC1	D1 antag -60.7 (no result: D3 antag)
Cc1nc(=O)c(-c2ccccc2)c(C)n1CCO	D1 antag -36.9
COc1ccc(N2CCN(C(=O)c3ccccc3)CC2)c([N+](=O)[O-])c1	none
CCOC(=O)C1CCN(C(=O)c2ccc3c(c2)sc2nc(-c4ccc(OC)cc4)cn23)CC1	none (no result: D3 antag)
O=C(Nc1ccon1)c1nc[nH]c1C(=O)N1CCc2ccccc2C1	none (no result: D1 antag)
Cc1ccc2c(c1)C(=C(C#N)C#N)C(=O)N2CCN1CCCCC1	D3 antag -55
CCOc1ccc(CCNC(=O)c2cn(-c3cccc(OC)c3)c(=O)c3ccccc23)cc1	D1 antag -42 (no result: D3 antag)
COc1cc(NC(=O)[C@H]2CCCN2S(=O)(=O)c2cccc3cccnc23)cc(OC)c1OC	none
Fc1ccc(-c2cc(C(F)(F)C(F)F)[nH]n2)cc1	D1 agonist 64, D1 antag -48
COc1ccc(CC(=O)Nc2cc(Cl)ccc2O)cc1	D1 antag -35 (no result: ERG-DNA inh)
Cc1ccc(S(=O)(=O)N2[C@@H](c3ccccc3)C(C(=O)O)=CC[C@H]2c2ccc(Cl)cc2)cc1	none
CCCCOc1ccc(/C(O)=C2/C(=O)C(=O)N(Cc3cccnc3)C2c2ccncc2)c(C)c1 (stereo unspecified)	D3 antag inconclusive, D1 antag -56 (no result: ERG-DNA inh)
COc1ccc([N+](=O)[O-])cc1NC(=O)c1ccccc1SC	D1 antag -43
O=C(NCc1ccc(F)cc1)c1cc(C2CCCCN2S(=O)(=O)c2cccs2)on1 (stereo unspecified)	none (no result: D1 agonist, ERG-DNA inh, D1 PAM, D1 antag)
CCOC(=O)c1ccc(NC(=O)CCc2nc(-c3cccc(C)c3)no2)cc1	none
c1ccc(COc2ccc(OCCCn3cncn3)cc2)cc1	none
CC(NC(=O)c1ccc([N+](=O)[O-])o1)C12CC3CC(CC(C3)C1)C2 (stereo unspecified)	none
Cc1ccccc1CN1C(=O)C2(OCCCO2)c2ccccc21	none
CCCCCn1c(=N)n(CC(O)COc2cccc(C)c2)c2ccccc21 (stereo unspecified)	D1 agonist 59.5 (no result: D3 antag)
COc1ccc(C(CCN2CCN(c3ccccc3)CC2)c2c(O)cc(OC)cc2OC)cc1 (stereo unspecified)	D3 antag -112.2, D1 antag -84.4
O=C1C2CCCCN2C(=O)N1CCCCN1CCN(c2ccccc2Oc2ccccc2)CC1 (stereo unspecified)	D3 antag -104
CN(C)CCN(Cc1ccco1)C(=O)c1oc2ccccc2c1NC(=O)COc1ccccc1	D1 antag -40
O=C(NNC1=Nc2ccccc2SC1)c1cccc([N+](=O)[O-])c1	D3 antag -61
O=C(Nc1cccc(F)c1)c1cccnc1NCCc1ccccc1	none
Cc1ccccc1OCC(=O)NNC(=O)Cc1ccc(S(=O)(=O)N2CCOCC2)s1	D1 antag -38.3
COc1cccc(/C=N/Nc2ncnc3c2ncn3Cc2ccccc2)c1O	none
CCC(C(=O)N1CCN(C(=O)c2ccco2)CC1)c1ccccc1 (stereo unspecified)	none
CN(C(=O)c1cnc2n(c1=O)CCS2)C1CCCCC1	none (no result: D1 PAM)
O=C(Nc1cccc(S(=O)(=O)N2CCCCC2)c1)c1ccc2ncsc2c1	none
COc1ccccc1NC(=S)NNC(=O)c1nn(C)c(C)c1Br	none
Cc1cc(Cl)ccc1Oc1ccccc1C(=O)CC#N	none
Cc1ccc(OCC(=O)Nc2ccc(OCc3cc(=O)n4ccsc4n3)cc2)cc1	D1 agonist 144 (no result: D3 antag)
CCCNC(=S)N1CCN(C(c2ccccc2)c2ccccc2)CC1	D1 antag -33
CN1CCSc2ccc(C(=O)Nc3cc(F)ccc3F)cc21	none
O=C(N/N=C/c1ccc(Cl)s1)C(O)c1ccccc1 (stereo unspecified)	D1 antag -37
Cc1cccc(NC(=O)C2COc3ccccc3O2)c1 (stereo unspecified)	D1 antag -32
Cn1c(CCN2CCCCC2)nc2cc(NS(=O)(=O)c3ccccc3)ccc21	none
Cc1nc(CC(=O)Nc2nc(C(C)(C)C)cs2)cs1	ERG-DNA inh inconclusive, D1 antag -38
C/C(=N/NS(=O)(=O)c1cccc([N+](=O)[O-])c1)c1ccc2c(c1)OCO2	none
COc1ccc(OCC(=O)NNC(=S)NC(=O)C2CC2)cc1	D3 ag 31
CCCCNS(=O)(=O)c1ccc(S(=O)(=O)N2CCC3(CC2)OCCO3)cc1	D1 antag -46 (no result: ERG-DNA inh)
Cc1ccc(S(=O)(=O)NCCCC(=O)O)cc1	D1 antag -32
Cc1cccc(C)c1NC(=O)Cn1nnc(C(=O)Nc2ccc(F)cc2F)c1N	none
Cc1cc(Cl)ccc1OCCCC(=O)NNC(=O)c1ccccc1O	none
COc1nc(-c2ccccc2)ccc1-c1noc(-c2cccs2)n1	none (no result: D1 agonist, D1 PAM, D1 antag)
O=C(Nc1ccc(F)c(Cl)c1)Nc1csc2ccccc12	D1 antag -33
O=C1CC(=C2c3ccccc3-c3ccccc32)C(=O)N1CCN1CCN(c2ccccc2)CC1	none (no result: D1 agonist, D1 PAM, D1 antag)
CCN(CC)Cc1c(O)ccc2c(=O)c(-c3ccccc3)coc12	none
CC(=O)N(C)C1=C(N2CCOCC2)C(=O)c2ccccc2C1=O	D3 antag -57
CCOC(=O)Cn1c(=O)n(Cc2ccc(C)cc2)c(=O)c2cccnc21	none
Cc1ccc(C(=O)N(CC(=O)NC2CCCCC2)c2ccccc2F)s1	none
COc1cccc(CN2CCN(Cc3cc4ccccc4[nH]3)CC2CCO)c1 (stereo unspecified)	D1 agonist 72, D1 antag -49
COc1ccc(CCNC(=O)C2CCN(S(=O)(=O)c3ccc(C)cc3)CC2)cc1	D1 antag -34.7
CCOC(=O)C1CCCN(C(=O)C2CCN(S(=O)(=O)c3cnc[nH]3)CC2)C1 (stereo unspecified)	D1 antag -41.0
OC[C@H]1O[C@@H](c2nc3ccc(-c4nc(-c5cccs5)no4)cc3[nH]2)C[C@@H]1O	none (no result: D1 agonist, ERG-DNA inh, D1 PAM, D1 antag)
COC(=O)c1ccccc1NC(=S)NC(=O)C1CCCCC1	D1 antag -64
O=[N+]([O-])c1ccc(S(=O)(=O)NN=C2CCCCC2)cc1	D3 antag -52 (no result: D1 agonist, D1 PAM, D1 antag)
CC1CCC(NC(=O)C2CCC(CNS(=O)(=O)c3cccc4cccnc34)CC2)CC1 (stereo unspecified)	none

Screens as filed in PubChem.
